Hits are enriched below; roughly 12% of the tested compounds scored in any of these assays.
Sm TGR block = S. mansoni TGR enzyme inhibition; Potency, µM (series often up to 114 µM), for the others: top-dose activity change, negative = inhibition, actives largely listed as inhibitors; Q962Y6; actives 3% (n = 360,000); AID 485364; purified TGR, DTNB reduction, TNB absorbance 405 nm; also: % is scaled to controls: 0 for no effect and ±100 for the full control effect; nearly all actives have a fitted effect of over 60% in size
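Kinetic colorimetric format: TGR-catalysed, NADPH-driven DTNB reduction monitored via TNB absorbance. Enzyme dispensed at 20 nM; compound exposure 15 min at room temperature before reaction start.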
Pf growth 48h = P. falciparum growth inhibition at 48 hours (one generation) | actives 5.9% (n = 310,000) | AID 504832 | P. falciparum luciferase growth in erythrocytes, 48 h | Potency, µM (top dose mostly 28.7 µM), without a hit: top-dose activity change, negative = inhibition, hits mostly inhibitors; also: % is scaled to controls: 0 for no effect and ±100 for the full control effect
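Luciferase-expressing P. falciparum in infected erythrocytes (2% hematocrit, 0.1% parasitemia final) in RPMI 1640/0.5% Albumax were exposed to compound for 48 hours at 37 C, 5% CO2; growth read as luminescence.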
Pf growth 96h = P. falciparum growth inhibition at 96 hours; P. falciparum luciferase reporter growth, 96 h; Potency, µM (titrated, usually from 28.7 µM), without a hit: at the top dose activity change, negative = inhibition, usual class: inhibitors; actives 6.9% (n = 320,000); AID 504834; also: % is scaled to controls: 0 for no effect and ±100 for the full control effect
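Readout is luminescence from an integrated firefly luciferase in P. falciparum. Red cells, 2% hematocrit and 0.05% parasitemia final, were cultured with compound through two parasite generations (96 hours) at 37 C, 5% CO2.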
SARS PLP yeast = inhibitors of SARS-CoV papain-like protease in yeast. S. cerevisiae expressing SARS-CoV PLpro, growth rescue. Potency, µM (series often up to 32.9 µM), inactives show at the top dose activity, positive = growth rescue, most hits filed as activators. actives 0.19% (n = 330,000). AID 485353; calls by dose curve; also: 0% is about no effect; nearly all actives have a fitted effect of over 55% in size
* = called active by the depositor; ? = inconclusive; / = not tested or not shown; [ ] = dose if it differs, or a comment. Unless noted, calls follow the shape of the dose curve; as a rule, active = well fitted curve in the direction sought with a large enough effect; inconclusive = small, poorly fitted or top-dose-only effect, or another doubt; inactive = no such curve, though single readings can be large; an effect the other way counts as inactive or inconclusive. Potency is read from the fitted curve at half-maximal effect.

SMILES | Sm TGR block | Pf growth 48h | Pf growth 96h | SARS PLP yeast
NC(=O)c1ccc([N+](=O)[O-])cc1Cl | / | ? | 11µM* | /
COc1ccc(C)cc1NC(=O)C1CCN(S(=O)(=O)c2ccc3c(c2)CCCN3C(C)=O)CC1 | 7% | / | / | /
COCCNCC1C(Oc2ccc(Cl)cc2)C(=O)N1c1ccccc1C (stereo unspecified) | 4% | ? | 188% | 4%
CC(C)Oc1ccc(CNC(=O)CCCN2C(=O)c3cccnc3Oc3ccc(Cl)cc32)cc1 | 1% | / | / | /
Cc1cc(C)cc(Nc2nc3ccccc3n3cnnc23)c1 | 6% | / | / | /
Cc1ccc2occ(CC(=O)N(Cc3ccccc3Cl)C3CCS(=O)(=O)C3)c2c1 (stereo unspecified) | 36% | / | / | /
CC(=O)N1N=C(c2ccco2)CC1c1ccc(Br)cc1 (stereo unspecified) | -34% | 6% | 10µM* | 5%
Cc1cc(C)c2ccc(=O)n(CC(=O)N/N=C/c3ccccc3Cl)c2n1 | 6% | 2.6µM* | 4% | -1%
O=C(O)c1nc(-c2ccccc2)n(-c2cccc(C(F)(F)F)c2)n1 | -21% | 0% | ? | 1%
O=C(CSc1nnc(COc2ccccc2)o1)Nc1ccc(F)cc1 | 0% | 23% | 9% | 0%
CC(C)N1CC=C2C(C#N)=C(N)C(C#N)(C#N)[C@H](c3ccoc3)[C@H]2C1 | ? | 15% | ? | -9%
Cc1ccc(S(=O)(=O)N(C)c2ccc(OCC(=O)Nc3nc4ccccc4s3)cc2)cc1 | ? | 4.7µM* | 3.3µM* | 9%
COCCNC(=O)c1cn(CCOC)c(=O)c2c1c1ccccc1n2C | -2% | 11% | ? | 2%
O=C(NCc1ccc(Cl)cc1)c1cnc2sc(N3CCOCC3)nn2c1=O | 6% | / | / | /
CSc1nc(-c2ccccc2)nc(C(C)C)n1 | -4% | 40% | -4% | -1%
CCCCNC(=O)CC1Nc2cc(C)c(C)cc2NC1=O (stereo unspecified) | 43% | / | / | /
O=c1cc(-c2ccccc2)[nH]c2nc3ccccc3n12 | 5% | ? | ? | -17%
O=C(c1cc2ccccc2o1)N1CCN(c2ccccn2)CC1 | 9% | 4.7µM* | 13µM* | 0%
O=S(=O)(c1ccccc1)N1CCN(c2nc(-c3cccnc3)nc3ccccc23)CC1 | -13% | ? | 8.3µM* | -2%
CCCC(=O)NC(c1ccc(OC)cc1)c1ccc2cccnc2c1O (stereo unspecified) | -12% | 1.3µM* | ? | -4%
Oc1ccc(CN2CCCc3ccccc32)c2cccnc12 | 0.1µM* | 13µM* | 12% | 19%
CC(C)CC(=O)NC(=S)Nc1ccc(N2CCN(C(=O)c3cccs3)CC2)cc1 | ? | 10µM* | ? | 1%
CCN1CCN(C(=O)c2ccccc2N(Cc2ccccc2)S(C)(=O)=O)CC1 | 11%[11.4 µM] | / | 2% | -2%
COc1cc(OC)cc(-c2c(-c3cccs3)c3cc(-c4ccc(SC)cc4)ccc3n2C)c1 | -11% | -79% | 2.1µM* | 1%
Cc1c(NC(=S)NC(=O)c2sc3ccccc3c2Cl)cccc1C(=O)O | 3.2µM* | 236% | -27% | -3%
SMILES | Sm TGR block | Pf growth 48h | Pf growth 96h | SARS PLP yeast
Cc1ccc(-c2csc3nc[nH]c(=S)c23)cc1C | -9% | ? | 10µM* | ?
CN(Cc1cccc(F)c1)C(=O)c1ccc(S(=O)(=O)N2CCCCCC2)cc1 | / | / | / | -30%
C=C(C)COc1ccc(-c2ncncc2-c2ccccc2)c(O)c1 | -7% | 9.3µM* | 13µM* | -1%
O=C(NCCCn1ccnc1)C1c2ccccc2Oc2ccccc21 | -5% | -25% | 10µM* | 5%
O=C(C[n+]1ccccc1)Nc1c(Cl)cc(Cl)cc1Cl | 8.9µM* | 38% | 0% | 1%
NC1=NC(c2ccccc2)N=C(Nc2ccccc2)N1 (stereo unspecified) | 0% | 4.7µM* | 2.9µM* | -1%
COC(=O)Nc1ccc(S(=O)(=O)NNC(=O)c2c(O)c3ccccc3n(C)c2=O)cc1 | -26% | 34% | 11% | -3%
CCCCNC(=O)C(c1ccc(OCC(=O)OC)c(C(=O)OC)c1)N(CCc1c[nH]c2ccccc12)C(=O)CCCCCN1C(=O)NC(c2ccc(-c3ccccc3)cc2)C(C(=O)OCc2ccccc2)=C1C (stereo unspecified) | -1% | 2.3µM* | 2.9µM* | 2%
CCCNc1nc(NCc2ccccc2OC)c2cnn(C)c2n1 | 0% | / | / | /
CCN(CC)c1ccc(/C=N/NC(=O)c2cccc(S(=O)(=O)Nc3ccccc3OC)c2)c(O)c1 | 3% | 9.3µM* | 12µM* | 1.8µM*
COc1cnc(-c2ccccn2)nc1NC(C)C | -2% | 15µM* | ? | -8%
CCNC(=O)Cn1c(=O)c2c(ncn2Cc2ccccc2)n(Cc2ccccc2)c1=O | 12% | ? | 1µM* | ?
CCN(CC)CCNCc1cc(Br)ccc1OCC(=O)NCc1ccccc1 | 5% | ? | 12µM* | 0%
COC(=O)c1c(NC(=O)CN2CCC3(O)CCCCC3C2c2ccccc2OC)sc(C)c1C (stereo unspecified) | 19% | 5.2µM* | ? | -29%
C=CCN1C(=O)[C@@H]2Cc3c([nH]c4ccccc34)C(c3cc(OC)c(OC)c(OC)c3)N2C1=S (stereo partly specified) | -4% | 8.3µM* | ? | 0%
CCCN(CCC)CCc1cccc2c1CC(=O)N2 | / | -14% | -11% | /
Cc1cc(Cl)ccc1OCc1cc(=O)n2c3c(sc2n1)CCCC3 | 0% | / | / | /
CCOC(=O)c1c(C=O)c(C)n(Cc2ccccc2)c1C | 0% | / | 23% | -7%
COc1ccc(OC)c(-c2cc(C(=O)NC3CCCC3)c3ccccc3n2)c1 | -9% | ? | ? | ?
CCC(CC)C(=O)c1c[nH]c(C(=O)NCCCN2CCOCC2)c1 | 7% | 7% | 67% | 2%
Cc1oc(C(=O)O)cc1COc1cccc2ccccc12 | -12% | 5% | 2.3µM* | -8%
Cc1ccc(-c2cc(C(=O)O)c3ccccc3n2)s1 | -11% | 16% | 2% | -3%

Source: PubChem
